Reference: PubChem BioAssay (Tox21)
Inconclusive results are not listed. The source made the active and inactive calls. Calls follow the shape of the dose curve; as a rule, active = well fitted curve in the direction sought with a large enough effect in the repeat runs; inconclusive = weak or mixed curves; inactive = no such curve, though single readings can be large; an effect the other way counts as inactive or inconclusive.

Test: qHTS assay to identify small molecule agonists of the RXR signaling pathway - cell viability counter screen (AID 1159529);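 also: HEK 293T cells carrying an RXR-alpha UAS beta-lactamase reporter; nearly all actives have a fitted effect of over 50% in size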
Details: RXR-alpha-bla HEK293T viability, CellTiter-Glo, 16 h; series mostly up to 76.8 µM; activity change, negative = cytotoxicity: at the top concentration
Method in brief: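 Viability read-out for the RXR-alpha agonist qHTS: luminescent CellTiter-Glo signal after 30 min at RT. HEK 293T bla reporter cells, 2% charcoal-stripped FBS, 16 hr compound incubation; tetraoctyl ammonium bromide as cytotoxic control.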
% is scaled to controls: 0 for no effect and ±100 for the full control effect.

| SMILES | activity change, negative = cytotoxicity |
| --- | --- |
| CC1=C(O)C(=O)OC1C (stereo not given) | 13.3% (inactive) |
| NS(=O)(=O)c1cc(-c2nn[nH]n2)c(NCc2cccs2)cc1Cl | 9.3% [at 35.3 µM] (inactive) |
| NC1=NCC2c3ccccc3Cc3ccccc3N12 (stereo not given) | 6.12% [at 35.3 µM] (inactive) |
| O=CCCc1ccccc1 | -4.65% (inactive) |
| CCOc1ccc2nc(N)sc2c1 | -10.7% (inactive) |
| FC(F)(F)C(F)(F)C(F)(F)C(F)(F)C(F)(F)C(F)(F)C(F)(F)C(F)(F)Br | -8.93% [at 35.3 µM] (inactive) |
| CC(=O)Oc1cc(C(C)C)c(OCCN(C)C)cc1C | 1.7% [at 35.3 µM] (inactive) |
| CCN1CC(CCN2CCOCC2)C(c2ccccc2)(c2ccccc2)C1=O (stereo not given) | -5.91% [at 35.3 µM] (inactive) |
| CCCCC(=O)O[C@]1(C(=O)CO)[C@H](C)C[C@H]2[C@@H]3CCC4=CC(=O)C=C[C@]4(C)[C@@]3(F)[C@@H](O)C[C@@]21C | -9.54% [at 35.3 µM] (inactive) |
| CC(=O)OC(C)OC(C)=O | -9.54% (inactive) |
| CS(=O)(=O)c1ccc([C@@H](O)[C@@H](CF)NC(=O)C(Cl)Cl)cc1 | 3.98% [at 35.3 µM] (inactive) |
| CC(C)Nc1nc(N)nc(Cl)n1 | -1.12% (inactive) |
| N#Cc1ccc(C(c2ccc(C#N)cc2)n2cncn2)cc1 | 1.79% [at 35.3 µM] (inactive) |
| COc1cc(N)c(Cl)cc1C(=O)NC1CCN(Cc2ccccc2)CC1 | -23% [at 35.3 µM] (inactive) |
| CN(C)CC[C@@H](c1ccc(Cl)cc1)c1ccccn1 | -6.44% [at 35.3 µM] (inactive) |
| CCCCCCCCCC/C=C/C#N | 2.7% (inactive) |
| OCC(CBr)(CBr)CBr | -6.39% (inactive) |
| CCCCC1CCC(=O)O1 (stereo not given) | 1.58% (inactive) |
| CCOC(=O)C(Br)c1ccccc1 (stereo not given) | -13.7% (inactive) |

Test: qHTS assay to identify small molecule antagonists of the retinoid acid receptor (RAR) signaling pathway - cell viability counter screen (AID 1159551); also: nearly all actives have a fitted effect of over 35% in size
Details: C3RL4 cells viability, ATP luminescence (CellTiter-Glo), 6 h; series mostly up to 92.4 µM; activity change, negative = cytotoxicity: at the top concentration
Method in brief: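 C3RL4 cells were seeded overnight at 37 C, then treated with compounds plus 1 uM (final) retinol for 6 h at 37 C. Viability was read as ATP by CellTiter-Glo luminescence after 30 min at room temperature.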

| SMILES | activity change, negative = cytotoxicity |
| --- | --- |
| CCCCNc1ccc(C(=O)OCCN(CC)CC)cc1 | -0.0285% [at 42.5 µM] (inactive) |
| CC1=C(O)C(=O)OC1C (stereo not given) | -0.816% (inactive) |
| C=CCCC=C | -2.92% (inactive) |
| CC(C)C(=O)OC/C=C/c1ccccc1 | -2.21% (inactive) |
| NS(=O)(=O)c1cc(-c2nn[nH]n2)c(NCc2cccs2)cc1Cl | 0.229% [at 42.5 µM] (inactive) |
| CCc1nnc(NS(=O)(=O)c2ccc(N)cc2)s1 | 0.343% [at 42.5 µM] (inactive) |
| NC1=NCC2c3ccccc3Cc3ccccc3N12 (stereo not given) | 0.0822% [at 42.5 µM] (inactive) |
| O=CCCc1ccccc1 | 3.74% (inactive) |
| CCOC(=O)c1ccccc1O | 2.26% [at 42.5 µM] (inactive) |
| Cc1cccc(C)c1NC(=O)CN1CCCCCC1 | 2.64% [at 42.5 µM] (inactive) |
| CCOc1ccc2nc(N)sc2c1 | 1.63% (inactive) |
| FC(F)(F)C(F)(F)C(F)(F)C(F)(F)C(F)(F)C(F)(F)C(F)(F)C(F)(F)Br | 4.88% [at 42.5 µM] (inactive) |
| CC(=O)Oc1cc(C(C)C)c(OCCN(C)C)cc1C | 3.13% [at 42.5 µM] (inactive) |
| CCN1CC(CCN2CCOCC2)C(c2ccccc2)(c2ccccc2)C1=O (stereo not given) | 3.99% [at 42.5 µM] (inactive) |
| O=C1CCCCC1C1CCCCC1 (stereo not given) | -0.217% (inactive) |
| C[C@@H](N)C(=O)O | 0.615% [at 42.5 µM] (inactive) |

| SMILES | activity change, negative = cytotoxicity |
| --- | --- |
| CCCCC(=O)O[C@]1(C(=O)CO)[C@H](C)C[C@H]2[C@@H]3CCC4=CC(=O)C=C[C@]4(C)[C@@]3(F)[C@@H](O)C[C@@]21C | 0.136% [at 42.5 µM] (inactive) |
| CC(=O)OC(C)OC(C)=O | 1.04% (inactive) |
| CS(=O)(=O)c1ccc([C@@H](O)[C@@H](CF)NC(=O)C(Cl)Cl)cc1 | 0.0833% [at 42.5 µM] (inactive) |
| CC1(C)C(=O)N(Cl)C(=O)N1Br | 4.41% (inactive) |
| CC(C)Nc1nc(N)nc(Cl)n1 | 5.69% (inactive) |
| CCC1(C)NC(=O)NC1=O (stereo not given) | -1.88% (inactive) |
| N#Cc1ccc(C(c2ccc(C#N)cc2)n2cncn2)cc1 | -1.78% [at 42.5 µM] (inactive) |
| C1CCOC1 | -0.988% (inactive) |
| CN1CCN(N)CC1 | 0.844% [at 42.5 µM] (inactive) |
| Cc1cc2nc(N)sc2cc1C | -6.37% (inactive) |
| CN(C)CCOc1ccccc1Cc1ccccc1 | 0.0561% [at 42.5 µM] (inactive) |
| Cc1ccc(C)c(N)c1 | 0.879% (inactive) |
| COc1cc(N)c(Cl)cc1C(=O)NC1CCN(Cc2ccccc2)CC1 | 0.176% [at 42.5 µM] (inactive) |
| CN(C)CC[C@@H](c1ccc(Cl)cc1)c1ccccn1 | 1.82% [at 42.5 µM] (inactive) |
| Cc1onc(-c2ccccc2)c1C(=O)Cl | 1.59% [at 42.5 µM] (inactive) |
